# Source: paper PMC7862700, “An all-to-all approach to the identification of sequence-specific readers for epigenetic DNA modifications on cytosine”
# Legend:
# Assay in all cases: DAPPL (digital affinity profiling via proximity ligation, sequencing); 10 mM Tris-HCl pH 7.5, 50 mM NaCl, 1 mM DTT, 4% glycerol, room temperature, 30 min; GST-TFs on glutathione beads, 16-mer random dsDNA library, 0.1% formaldehyde crosslink after washing; high values mean tight binding
# Conditions in all cases: protein: recombinant; tags: N-terminal GST; dsDNA, one strand shown
# FLI1 = target: T1, FLI1 (Homo sapiens, UniProt Q01543 1-452)
# T1 sequence: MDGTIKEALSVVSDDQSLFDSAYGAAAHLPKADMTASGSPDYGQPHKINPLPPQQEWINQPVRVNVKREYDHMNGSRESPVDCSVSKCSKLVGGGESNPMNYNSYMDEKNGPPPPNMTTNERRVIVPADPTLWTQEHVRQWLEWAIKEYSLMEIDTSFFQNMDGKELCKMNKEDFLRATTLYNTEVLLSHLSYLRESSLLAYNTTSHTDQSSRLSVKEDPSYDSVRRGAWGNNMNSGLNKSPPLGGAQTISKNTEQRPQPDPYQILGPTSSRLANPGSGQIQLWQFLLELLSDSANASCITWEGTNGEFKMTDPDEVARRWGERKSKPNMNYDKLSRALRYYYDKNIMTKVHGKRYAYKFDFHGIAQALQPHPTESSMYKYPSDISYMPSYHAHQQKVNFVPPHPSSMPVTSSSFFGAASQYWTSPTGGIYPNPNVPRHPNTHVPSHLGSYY
# Summary of the method: (§1)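 Binding signal is each hexamer's read frequency for a factor divided by its frequency in the tag-only sample. The factors were GST-fused human transcription factors from yeast, captured on glutathione beads, DNA-barcoded and pooled with that sample. Pools were incubated with 200 nmole of a random double-stranded 16-mer DNA library in Tris/NaCl/DTT/glycerol buffer at room temperature for 30 min, then washed, crosslinked with 0.1% formaldehyde, proximity-ligated with BsaI/T4 ligase (1 h, 37 °C), PCR-amplified and sequenced on an Illumina NextSeq500.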
# ELK1 = target: T2, ELK1 (Homo sapiens, UniProt P19419 1-428)
# T2 sequence: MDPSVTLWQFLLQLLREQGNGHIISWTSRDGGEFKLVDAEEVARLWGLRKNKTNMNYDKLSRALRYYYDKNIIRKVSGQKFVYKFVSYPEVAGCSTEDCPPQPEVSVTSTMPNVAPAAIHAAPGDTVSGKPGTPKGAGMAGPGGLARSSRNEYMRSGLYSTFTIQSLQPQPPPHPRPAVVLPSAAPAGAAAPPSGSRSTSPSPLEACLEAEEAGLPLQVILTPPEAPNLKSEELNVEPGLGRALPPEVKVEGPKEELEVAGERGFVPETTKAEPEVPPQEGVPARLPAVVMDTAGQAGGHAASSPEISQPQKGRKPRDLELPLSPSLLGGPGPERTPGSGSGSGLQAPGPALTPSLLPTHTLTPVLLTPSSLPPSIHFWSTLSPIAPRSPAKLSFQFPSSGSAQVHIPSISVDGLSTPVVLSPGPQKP
# Summary of the method: as §1
# GABPA = target: T3, GABPA (Homo sapiens, UniProt Q06546 1-454)
# T3 sequence: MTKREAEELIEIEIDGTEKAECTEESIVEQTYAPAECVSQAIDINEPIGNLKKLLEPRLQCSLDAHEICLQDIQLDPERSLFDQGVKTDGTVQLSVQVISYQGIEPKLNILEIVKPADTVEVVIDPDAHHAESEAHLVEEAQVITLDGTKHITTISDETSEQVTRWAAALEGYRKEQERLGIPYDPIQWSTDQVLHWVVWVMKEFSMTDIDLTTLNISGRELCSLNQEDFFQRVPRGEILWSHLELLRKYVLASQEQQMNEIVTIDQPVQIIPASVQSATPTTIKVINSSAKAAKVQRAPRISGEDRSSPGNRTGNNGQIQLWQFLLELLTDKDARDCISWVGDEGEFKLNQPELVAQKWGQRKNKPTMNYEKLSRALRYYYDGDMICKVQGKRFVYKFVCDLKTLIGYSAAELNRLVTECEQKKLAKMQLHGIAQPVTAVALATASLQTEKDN
# Summary of the method: as §1
# ERG = target: T4, ERG (Homo sapiens, UniProt P11308 1-479)
# T4 sequence: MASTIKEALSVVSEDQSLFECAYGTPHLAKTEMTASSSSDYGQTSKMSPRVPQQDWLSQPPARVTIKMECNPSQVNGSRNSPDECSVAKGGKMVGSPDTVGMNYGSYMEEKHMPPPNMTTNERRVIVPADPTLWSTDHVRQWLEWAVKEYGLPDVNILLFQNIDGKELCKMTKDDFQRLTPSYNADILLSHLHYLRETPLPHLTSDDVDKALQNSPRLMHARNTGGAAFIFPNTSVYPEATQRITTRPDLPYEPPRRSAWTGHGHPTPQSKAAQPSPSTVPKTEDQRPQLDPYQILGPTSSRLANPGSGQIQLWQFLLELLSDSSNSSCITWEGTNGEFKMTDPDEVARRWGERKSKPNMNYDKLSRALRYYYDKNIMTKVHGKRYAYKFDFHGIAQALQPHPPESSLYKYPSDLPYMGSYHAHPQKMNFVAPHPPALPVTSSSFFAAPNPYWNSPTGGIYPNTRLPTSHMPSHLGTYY
# Summary of the method: as §1
# ELF1 = ELF1 (Homo sapiens, UniProt P32519 1-619)
# ELF1, sequence (P32519 whole entry): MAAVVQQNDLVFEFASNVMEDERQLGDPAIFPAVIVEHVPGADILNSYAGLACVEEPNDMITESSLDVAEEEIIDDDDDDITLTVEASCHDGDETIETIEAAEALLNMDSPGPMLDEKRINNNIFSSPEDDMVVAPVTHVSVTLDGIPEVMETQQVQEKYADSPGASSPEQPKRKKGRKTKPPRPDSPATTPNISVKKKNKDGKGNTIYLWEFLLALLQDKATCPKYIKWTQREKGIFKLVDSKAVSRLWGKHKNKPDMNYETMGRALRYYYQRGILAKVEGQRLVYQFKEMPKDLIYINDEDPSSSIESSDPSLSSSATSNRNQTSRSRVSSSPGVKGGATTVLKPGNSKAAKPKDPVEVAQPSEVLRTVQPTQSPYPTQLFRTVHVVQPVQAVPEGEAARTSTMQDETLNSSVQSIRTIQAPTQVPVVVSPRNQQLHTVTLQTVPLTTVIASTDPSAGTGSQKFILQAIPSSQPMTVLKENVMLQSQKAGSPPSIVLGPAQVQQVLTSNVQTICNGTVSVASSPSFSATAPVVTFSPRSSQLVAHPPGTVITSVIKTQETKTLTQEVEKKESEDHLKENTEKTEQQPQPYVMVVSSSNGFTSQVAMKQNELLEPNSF
# Summary of the method: as §1
# EHF = target: T5, EHF (Homo sapiens, UniProt Q9NZC4 1-300)
# T5 sequence: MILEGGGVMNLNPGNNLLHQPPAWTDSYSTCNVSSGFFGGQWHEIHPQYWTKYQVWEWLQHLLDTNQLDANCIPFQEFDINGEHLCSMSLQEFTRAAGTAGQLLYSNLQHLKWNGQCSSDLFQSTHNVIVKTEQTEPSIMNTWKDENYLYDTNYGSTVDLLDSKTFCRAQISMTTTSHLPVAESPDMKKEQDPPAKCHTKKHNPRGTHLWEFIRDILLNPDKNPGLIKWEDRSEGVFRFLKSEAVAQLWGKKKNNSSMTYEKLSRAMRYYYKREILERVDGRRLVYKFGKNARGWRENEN
# Summary of the method: as §1
# FEV = target: T6, FEV (Homo sapiens, UniProt Q99581 1-238)
# T6 sequence: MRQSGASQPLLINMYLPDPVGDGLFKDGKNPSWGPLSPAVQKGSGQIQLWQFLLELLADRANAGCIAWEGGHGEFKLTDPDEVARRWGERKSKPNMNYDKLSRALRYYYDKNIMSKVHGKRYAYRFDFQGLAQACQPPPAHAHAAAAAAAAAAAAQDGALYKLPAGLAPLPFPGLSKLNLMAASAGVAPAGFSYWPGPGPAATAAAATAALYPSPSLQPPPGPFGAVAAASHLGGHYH
# Summary of the method: as §1
# SPIC = target: T7, SPIC (Homo sapiens, UniProt Q8N5J4 1-248)
# T7 sequence: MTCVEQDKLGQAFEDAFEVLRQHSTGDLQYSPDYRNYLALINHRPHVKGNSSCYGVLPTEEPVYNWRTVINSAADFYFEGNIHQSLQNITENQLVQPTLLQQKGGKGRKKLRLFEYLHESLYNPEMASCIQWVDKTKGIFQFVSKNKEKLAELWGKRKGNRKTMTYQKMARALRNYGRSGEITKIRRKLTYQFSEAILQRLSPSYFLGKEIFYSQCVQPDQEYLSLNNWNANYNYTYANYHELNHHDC
# Summary of the method: as §1
# ELF4 = ELF4 (Homo sapiens, UniProt Q99607 1-663)
# ELF4, sequence (Q99607 whole entry): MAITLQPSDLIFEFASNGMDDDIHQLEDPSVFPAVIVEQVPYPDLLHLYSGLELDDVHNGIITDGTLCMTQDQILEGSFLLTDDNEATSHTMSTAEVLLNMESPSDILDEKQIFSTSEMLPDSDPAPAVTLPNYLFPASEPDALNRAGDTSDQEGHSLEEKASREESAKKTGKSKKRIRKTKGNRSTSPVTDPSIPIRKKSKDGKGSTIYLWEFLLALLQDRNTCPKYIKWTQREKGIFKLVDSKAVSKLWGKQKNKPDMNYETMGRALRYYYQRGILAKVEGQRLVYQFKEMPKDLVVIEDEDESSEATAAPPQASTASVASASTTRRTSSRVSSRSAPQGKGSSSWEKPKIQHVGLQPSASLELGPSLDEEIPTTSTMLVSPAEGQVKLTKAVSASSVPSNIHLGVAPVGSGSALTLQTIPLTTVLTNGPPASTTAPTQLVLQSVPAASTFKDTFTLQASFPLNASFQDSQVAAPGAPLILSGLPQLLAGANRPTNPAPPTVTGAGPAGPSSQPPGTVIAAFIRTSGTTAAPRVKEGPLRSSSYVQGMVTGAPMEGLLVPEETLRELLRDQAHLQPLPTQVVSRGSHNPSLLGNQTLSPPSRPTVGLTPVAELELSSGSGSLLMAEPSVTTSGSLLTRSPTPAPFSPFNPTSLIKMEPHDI
# Summary of the method: as §1
# ELK4 = target: T8, ELK4 (Homo sapiens, UniProt P28324-2 1-405)
# T8 sequence: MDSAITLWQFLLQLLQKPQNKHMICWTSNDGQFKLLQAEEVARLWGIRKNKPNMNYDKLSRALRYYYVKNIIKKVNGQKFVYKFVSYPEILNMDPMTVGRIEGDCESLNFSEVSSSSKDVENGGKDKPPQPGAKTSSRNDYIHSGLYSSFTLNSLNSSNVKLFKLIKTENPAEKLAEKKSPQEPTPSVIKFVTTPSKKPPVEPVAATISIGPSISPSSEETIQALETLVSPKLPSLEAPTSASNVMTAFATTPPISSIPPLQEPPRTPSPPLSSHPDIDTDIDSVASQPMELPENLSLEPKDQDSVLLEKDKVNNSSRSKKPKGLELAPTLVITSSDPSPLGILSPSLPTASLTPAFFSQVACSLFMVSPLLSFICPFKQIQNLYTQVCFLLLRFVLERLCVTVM
# Summary of the method: as §1
# ETV1 = ETV1 (Homo sapiens, UniProt P50549 1-477)
# ETV1, sequence (P50549 whole entry): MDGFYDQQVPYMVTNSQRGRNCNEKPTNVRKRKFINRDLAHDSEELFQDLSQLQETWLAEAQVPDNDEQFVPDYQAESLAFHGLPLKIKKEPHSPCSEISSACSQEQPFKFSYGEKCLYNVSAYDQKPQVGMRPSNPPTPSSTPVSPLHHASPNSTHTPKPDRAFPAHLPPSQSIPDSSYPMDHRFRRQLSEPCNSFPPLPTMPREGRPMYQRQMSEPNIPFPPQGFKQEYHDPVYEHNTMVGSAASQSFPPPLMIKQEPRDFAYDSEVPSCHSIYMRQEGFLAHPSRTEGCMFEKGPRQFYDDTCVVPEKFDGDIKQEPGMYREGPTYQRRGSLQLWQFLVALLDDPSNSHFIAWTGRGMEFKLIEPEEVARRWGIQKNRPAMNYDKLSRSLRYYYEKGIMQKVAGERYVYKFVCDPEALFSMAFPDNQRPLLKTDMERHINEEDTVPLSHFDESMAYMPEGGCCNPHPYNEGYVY
# Summary of the method: as §1
# SPDEF = target: T9, SPDEF (Homo sapiens, UniProt O95238 1-335)
# T9 sequence: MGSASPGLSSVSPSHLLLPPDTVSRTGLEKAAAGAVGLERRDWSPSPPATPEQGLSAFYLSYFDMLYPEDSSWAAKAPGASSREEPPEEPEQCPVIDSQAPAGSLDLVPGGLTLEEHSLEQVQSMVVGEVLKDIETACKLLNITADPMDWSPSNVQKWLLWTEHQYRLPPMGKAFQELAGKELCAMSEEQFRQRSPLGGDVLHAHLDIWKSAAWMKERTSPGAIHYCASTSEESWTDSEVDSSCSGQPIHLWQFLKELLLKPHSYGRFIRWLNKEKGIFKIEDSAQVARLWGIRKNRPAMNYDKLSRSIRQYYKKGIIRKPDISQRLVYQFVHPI
# Summary of the method: as §1
# ELF5 = target: T10, ELF5 (Homo sapiens, UniProt Q9UKW6-2 1-255)
# T10 sequence: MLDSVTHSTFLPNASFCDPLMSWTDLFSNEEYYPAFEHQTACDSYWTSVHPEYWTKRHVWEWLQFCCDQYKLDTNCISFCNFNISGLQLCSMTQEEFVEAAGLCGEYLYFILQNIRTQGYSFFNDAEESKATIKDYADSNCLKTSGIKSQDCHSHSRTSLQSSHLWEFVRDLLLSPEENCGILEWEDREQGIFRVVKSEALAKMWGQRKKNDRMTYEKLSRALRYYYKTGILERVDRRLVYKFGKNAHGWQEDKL
# Summary of the method: as §1
# ETV6 = ETV6 (Homo sapiens, UniProt P41212 1-452)
# ETV6, sequence (P41212 whole entry): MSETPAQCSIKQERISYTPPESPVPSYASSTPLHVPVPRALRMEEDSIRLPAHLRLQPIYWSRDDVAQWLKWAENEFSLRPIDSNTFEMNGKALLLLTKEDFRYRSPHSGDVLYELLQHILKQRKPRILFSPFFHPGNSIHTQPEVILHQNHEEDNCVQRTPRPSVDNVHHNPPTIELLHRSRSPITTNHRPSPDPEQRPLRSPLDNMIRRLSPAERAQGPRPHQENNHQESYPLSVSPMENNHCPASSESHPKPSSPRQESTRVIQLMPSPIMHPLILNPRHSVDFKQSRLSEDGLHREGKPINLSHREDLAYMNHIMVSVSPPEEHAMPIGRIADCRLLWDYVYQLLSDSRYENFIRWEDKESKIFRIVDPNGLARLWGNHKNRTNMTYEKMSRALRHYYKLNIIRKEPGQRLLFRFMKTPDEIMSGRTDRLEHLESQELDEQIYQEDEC
# Summary of the method: as §1
sequence,measurement,setting,value
CGCAAC,binding signal,FLI1,"1.04 fold enrichment (6-mer frequency, TF over GST control)"
same,binding signal,ELK1,"1.08 fold enrichment (6-mer frequency, TF over GST control)"
same,binding signal,GABPA,"1.08 fold enrichment (6-mer frequency, TF over GST control)"
same,binding signal,ERG,"1.03 fold enrichment (6-mer frequency, TF over GST control)"
same,binding signal,ELF1,"1.12 fold enrichment (6-mer frequency, TF over GST control)"
same,binding signal,EHF,"1.01 fold enrichment (6-mer frequency, TF over GST control)"
same,binding signal,FEV,"1.07 fold enrichment (6-mer frequency, TF over GST control)"
same,binding signal,SPIC,"1.08 fold enrichment (6-mer frequency, TF over GST control)"
same,binding signal,ELF4,"1.06 fold enrichment (6-mer frequency, TF over GST control)"
same,binding signal,ELK4,"1 fold enrichment (6-mer frequency, TF over GST control)"
same,binding signal,ETV1,"1.03 fold enrichment (6-mer frequency, TF over GST control)"
same,binding signal,SPDEF,"1.03 fold enrichment (6-mer frequency, TF over GST control)"
same,binding signal,ELF5,"1.01 fold enrichment (6-mer frequency, TF over GST control)"
same,binding signal,ETV6,"1.07 fold enrichment (6-mer frequency, TF over GST control)"
